Reference: the supplement of paper PMC8371130
Where a name gives a salt, the structure may show the parent alone.

Tested on: HL-1
Test: relative cell viability (CellTiter-Glo) vs DMSO control (% of DMSO control); higher = more viable cells
In short: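 One day after HL-1 mouse atrial cardiomyocytes were plated (1000 cells per well, 384-well plates) with compounds at 40, 200, 1000 or 5000 nM in 0.01% DMSO, they were transferred to a hypoxic workstation at 1% O2. After 48 h there, the cells were reoxygenated for 24 h in a normal incubator, and comparison cells stayed in normoxia throughout the same time. Cell viability was quantified with CellTiter-Glo luminescence and normalised to vehicle-treated control cells.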

[1] = oxygen condition: hypoxia 48 h (1% O2) + reoxygenation 24 h, 40 nM
[2] = oxygen condition: hypoxia 48 h (1% O2) + reoxygenation 24 h, 200 nM
[3] = oxygen condition: hypoxia 48 h (1% O2) + reoxygenation 24 h, 1000 nM
[4] = oxygen condition: hypoxia 48 h (1% O2) + reoxygenation 24 h, 5000 nM
[5] = oxygen condition: normoxia 72 h, 40 nM
[6] = oxygen condition: normoxia 72 h, 200 nM
[7] = oxygen condition: normoxia 72 h, 1000 nM
[8] = oxygen condition: normoxia 72 h, 5000 nM

Compound | relative cell viability [1] | relative cell viability [2] | relative cell viability [3] | relative cell viability [4] | relative cell viability [5] | relative cell viability [6] | relative cell viability [7] | relative cell viability [8]
C[C@]12CC[C@@H]3c4ccc(O)cc4C[C@@H](CCCCCCCCC[S+]([O-])CCCC(F)(F)C(F)(F)F)[C@H]3[C@@H]1CC[C@@H]2O (stereo partly drawn) [Fulvestrant] | 102 | 113 | 110 | 122 | 111 | 117 | 122 | 135
CC(C)c1c(C(=O)Nc2ccccc2)c(-c2ccccc2)c(-c2ccc(F)cc2)n1CC[C@@H](O)C[C@@H](O)CC(=O)O [Atorvastatin calcium] | 107 | 95.8 | 102 | 41.7 | 96.4 | 98.8 | 81.6 | 19.9
C#Cc1cccc(Nc2ncnc3cc(OCCOC)c(OCCOC)cc23)c1 [Erlotinib HCl] | 114 | 107 | 105 | 124 | 112 | 123 | 112 | 113
CC[C@H]1OC(=O)[C@H](C)[C@@H](O[C@H]2C[C@@](C)(OC)[C@@H](O)[C@H](C)O2)[C@H](C)[C@@H](O[C@@H]2O[C@H](C)C[C@H](N(C)C)[C@H]2O)[C@](C)(OC)C[C@@H](C)C(=O)[C@H](C)[C@@H](O)[C@]1(C)O [Clarithromycin] | 101 | 101 | 105 | 105 | 100 | 100 | 107 | 108
COc1ccc2[nH]c([S@@+]([O-])Cc3ncc(C)c(OC)c3C)nc2c1 [Esomeprazole sodium] | 94 | 93.2 | 106 | 106 | 94.1 | 96 | 100 | 114
CNC(=O)c1ccc(N2C(=S)N(c3ccc(C#N)c(C(F)(F)F)c3)C(=O)C2(C)C)cc1F | 99.6 | 103 | 51.5 | 106 | 99.6 | 102 | 106 | 109
CCOC(=O)[C@H](CCc1ccccc1)N[C@H]1CCCN2CCC[C@@H](C(=O)O)N2C1=O [Cilazapril monohydrate] | 97.6 | 97.3 | 94.1 | 113 | 105 | 106 | 98.7 | 115
CCCc1nc2c(C)cc(-c3nc4ccccc4n3C)cc2n1Cc1ccc(-c2ccccc2C(=O)O)cc1 [Telmisartan] | 107 | 102 | 105 | 101 | 105 | 104 | 107 | 109
N[C@@H](Cc1cc(I)c(Oc2ccc(O)c(I)c2)c(I)c1)C(=O)O [Liothyronine Sodium] | 105 | 108 | 111 | 109 | 103 | 102 | 108 | 107
O=C[C@H](O)[C@@H](O)[C@H](O)CO [Xylose] | 106 | 102 | 103 | 111 | 107 | 105 | 112 | 111
CC[C@H](C)C(=O)O[C@H]1CCC=C2C=C[C@H](C)[C@H](CC[C@@H]3C[C@@H](O)CC(=O)O3)[C@H]21 [Mevastatin] | 112 | 101 | 99.3 | 113 | 101 | 105 | 106 | 119
Oc1ccc(OCc2ccccc2)cc1 [Monobenzone] | 99.6 | 114 | 110 | 103 | 107 | 104 | 108 | 99.8
CC(C)(OCc1nn(Cc2ccccc2)c2ccccc12)C(=O)O [Bindarit] | 99.2 | 99.8 | 100 | 3.69 | 96.7 | 100 | 95.7 | 3.69
NC(=O)OCC(COC(N)=O)c1ccccc1 [Felbamate] | 101 | 106 | 96.3 | 110 | 110 | 107 | 105 | 110
CC(=O)OCC(CCn1cnc2cnc(N)nc21)COC(C)=O [Famciclovir] | 101 | 104 | 100 | 113 | 106 | 106 | 105 | 121
CO[C@H]1C[C@@H]2CC[C@@H](C)[C@@](O)(O2)C(=O)C(=O)N2CCCC[C@H]2C(=O)O[C@H]([C@H](C)C[C@@H]2CC[C@@H](OC(=O)C(C)(CO)CO)[C@H](OC)C2)CC(=O)[C@H](C)/C=C(\C)[C@@H](O)[C@@H](OC)C(=O)[C@H](C)C[C@H](C)/C=C/C=C/C=C/1C [Temsirolimus] | 70.7 | 67.6 | 74.2 | 61.7 | 60.2 | 67.5 | 81.1 | 44
O=C(NC[C@H]1CN(c2ccc(N3CCOCC3=O)cc2)C(=O)O1)c1ccc(Cl)s1 [Rivaroxaban] | 91.5 | 106 | 99.8 | 112 | 99 | 90.8 | 103 | 92.1
CCCCCOC(=O)Nc1nc(=O)n([C@@H]2O[C@H](C)[C@@H](O)[C@H]2O)cc1F [Capecitabine] | 104 | 94.1 | 106 | 119 | 105 | 113 | 119 | 129

Compound | relative cell viability [1] | relative cell viability [2] | relative cell viability [3] | relative cell viability [4] | relative cell viability [5] | relative cell viability [6] | relative cell viability [7] | relative cell viability [8]
N=C(N)NC(=N)N1CCOCC1 [Moroxydine] | 101 | 98.5 | 103 | 108 | 96.3 | 101 | 105 | 114
CC(C)(C#N)c1cc(Cn2cncn2)cc(C(C)(C)C#N)c1 [Anastrozole] | 94.2 | 99.5 | 57.7 | 34.5 | 100 | 93.2 | 87.9 | 22.4
CN1C[C@@H]2C[C@H]1CN2c1cc2c(cc1F)c(=O)c(C(=O)O)cn2C1CC1 [Danofloxacin Mesylate] | 106 | 104 | 111 | 108 | 111 | 101 | 103 | 107
CCc1ccc(CCOc2ccc(CC3SC(=O)NC3=O)cc2)nc1 (stereo not drawn) [Pioglitazone] | 109 | 110 | 114 | 116 | 104 | 107 | 117 | 120
Cc1nc2n(c(=O)c1CCN1CCC(c3noc4cc(F)ccc34)CC1)CCCC2O (stereo not drawn) [Paliperidone] | 106 | 107 | 106 | 104 | 104 | 109 | 105 | 118
O=C(O)c1ccc(NC(=O)[C@H](Cc2ccc(O)cc2)NC(=O)c2ccccc2)cc1 [Bentiromide] | 104 | 104 | 101 | 102 | 103 | 106 | 99.5 | 111
CN(C)C/C=C/C(=O)Nc1cc2c(Nc3ccc(F)c(Cl)c3)ncnc2cc1O[C@H]1CCOC1 [Afatinib] | 102 | 107 | 85.9 | 64.7 | 102 | 102 | 72.5 | 17.6
COc1cccc2c1C(=O)c1c(O)c3c(c(O)c1C2=O)C[C@@](O)(C(=O)CO)C[C@@H]3O[C@H]1C[C@H](N)[C@@H](O)[C@H](C)O1 [Epirubicin Hydrochloride] | 96.8 | 102 | 107 | 91.5 | 93.5 | 97.6 | 91.7 | 96.4
Nc1ncnc2c1ncn2[C@@H]1O[C@H](CO)[C@@H](O)[C@H]1O [Adenosine] | 104 | 107 | 113 | 108 | 104 | 108 | 111 | 110
CC(C)(Sc1cc(C(C)(C)C)c(O)c(C(C)(C)C)c1)Sc1cc(C(C)(C)C)c(O)c(C(C)(C)C)c1 [Probucol] | 108 | 105 | 104 | 110 | 106 | 103 | 105 | 112
CN[C@H](CC(C)C)C(=O)N[C@H]1C(=O)N[C@@H](CC(N)=O)C(=O)N[C@H]2C(=O)N[C@H]3C(=O)N[C@H](C(=O)N[C@H](C(=O)O)c4cc(O)cc(O)c4-c4cc3ccc4O)[C@H](O)c3ccc(c(Cl)c3)Oc3cc2cc(c3O[C@@H]2O[C@H](CO)[C@@H](O)[C@H](O)[C@H]2O[C@H]2C[C@](C)(N)[C@H](O)[C@H](C)O2)Oc2ccc(cc2Cl)[C@H]1O [Vancomycin HCl] | 105 | 92.7 | 105 | 114 | 106 | 99.4 | 106 | 113
CC1=CC(=O)c2ccccc2C1=O [Menadione] | 100 | 98.2 | 102 | 109 | 101 | 104 | 101 | 106
CN1CCC(=C2c3ccccc3CC(=O)c3sccc32)CC1 [Ketotifen fumarate] | 108 | 103 | 101 | 113 | 99.8 | 100 | 105 | 106
COC(=O)C1=C(C#N)NC(C)=C(C(=O)OC(C)C)C1c1cccc([N+](=O)[O-])c1 (stereo not drawn) [Nilvadipine] | 107 | 105 | 96.3 | 98.7 | 98.3 | 98.1 | 102 | 108
CCOc1ccc2ccccc2c1C(=O)N[C@@H]1C(=O)N2[C@@H]1SC(C)(C)[C@@H]2C(=O)O [nafcillin sodium monohydrate] | 92.6 | 104 | 105 | 109 | 99.1 | 101 | 103 | 107
Nc1cccc2c1C(=O)N(C1CCC(=O)NC1=O)C2=O (stereo not drawn) [Pomalidomide] | 100 | 97.5 | 103 | 112 | 96.9 | 104 | 103 | 113
Cc1ccc(S(=O)(=O)NC(=O)NN2CCCCCC2)cc1 [Tolazamide] | 101 | 103 | 98.3 | 110 | 102 | 99.1 | 106 | 117
Cc1cn([C@H]2C[C@H](N=[N+]=[N-])[C@@H](CO)O2)c(=O)[nH]c1=O [Zidovudine] | 106 | 109 | 119 | 112 | 110 | 110 | 112 | 109
